Shown are actives, neighbours in structure and some others; about 4.5% of the full set was active somewhere.
EBNA-1 inh = blocks EBNA-1 binding to DNA; EBNA-1 DNA binding, fluorescence polarization; inhibition, % at 14.8 µM; 0.34% of 300,000 active; AID 1950; in the data active = inhibition above about 28%
dFosB activator = enhances mouse delta FosB homodimer DNA binding | 0.99% of 340,000 active | purified delta FosB, TAMRA-CDK5 oligo fluorescence polarization; percent of positive-control signal above neutral wells | AID 493131 | activation, % at 25 µM | P13346;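 active = mean activation above about 17%, with every replicate also reaching it, limit read from the data, passing the limit was not always enough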
Target sequence (P13346 whole entry, looked up): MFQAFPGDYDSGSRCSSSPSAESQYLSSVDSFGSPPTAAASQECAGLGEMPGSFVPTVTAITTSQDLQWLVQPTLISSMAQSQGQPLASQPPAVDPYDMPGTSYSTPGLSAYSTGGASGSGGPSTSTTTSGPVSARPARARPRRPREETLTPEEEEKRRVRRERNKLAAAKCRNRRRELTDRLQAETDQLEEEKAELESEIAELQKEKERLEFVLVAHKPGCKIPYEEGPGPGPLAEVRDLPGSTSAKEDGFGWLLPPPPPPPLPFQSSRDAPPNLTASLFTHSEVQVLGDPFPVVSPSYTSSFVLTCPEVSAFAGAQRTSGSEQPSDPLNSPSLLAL
ZTA counter = counter-screen for EBNA-1 inhibitors: inhibitors of Epstein-Barr virus ZTA; inhibition, % at 11 µM; P03206; ZTA-DNA binding, fluorescence polarization; 0.15% of 320,000 active; in the data active = inhibition above about 33%
GRIN3A LBD mod = modulators (binders) of human NR3A ligand-binding domain; NR3A LBD differential scanning fluorimetry, Tm shift; 0% = protein alone, 100% = glycine-bound protein; Tm shift relative to glycine control, % at 25 µM; 2.5% of 340,000 active; AID 1259313;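 active = melting temperature shift of at least 10% of the positive control shift, at one fixed dose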
TPT1 inh = C. albicans TPT1 enzyme inhibition | recombinant caTPT1, FP RNA substrate dephosphorylation | inhibition, % at 5 µM | AID 1962 | 0.81% of 300,000 active;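 active = inhibition above the mean of all tested compounds plus 3 SD, set per screening campaign, cut at about 24% in these data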;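 note: plate controls were DMSO alone for no effect and ferristatin control at 100 nM for full effect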
Rpn11 inh = inhibitors of human proteasome Rpn11; O00487; human 26S proteasome, Ub4-pepOG fluorescence polarization; 20S core pre-blocked with epoxomicin; inhibition, % at 20 µM; 0.59% of 360,000 active;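 active = inhibition at 20 µM, scaled to each plate's controls, above about 33%, limit read from the data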
Target sequence (O00487 whole entry, looked up): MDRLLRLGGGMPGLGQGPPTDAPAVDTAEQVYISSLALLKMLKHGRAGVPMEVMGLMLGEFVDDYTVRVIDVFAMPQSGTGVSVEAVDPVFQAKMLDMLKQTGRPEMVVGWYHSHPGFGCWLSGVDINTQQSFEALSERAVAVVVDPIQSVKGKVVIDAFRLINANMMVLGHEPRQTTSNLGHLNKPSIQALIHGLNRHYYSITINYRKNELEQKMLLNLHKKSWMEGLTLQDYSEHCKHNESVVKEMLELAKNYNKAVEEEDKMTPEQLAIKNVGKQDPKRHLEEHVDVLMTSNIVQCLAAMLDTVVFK
Active calls of the source: *; . = no result given; ! = not confirmed by another sample.

SMILES	EBNA-1 inh	dFosB activator	ZTA counter	GRIN3A LBD mod	TPT1 inh	Rpn11 inh
C/C(=N\Nc1cc(C)nc(-c2ccccc2)n1)c1cccc([N+](=O)[O-])c1	-22.9	-6.0	-10.7	17.2*	-0.1	-2.1
O=C(Nc1ccc2snnc2c1)Nc1cccc2ccccc12	2.8	4.9	10.1	38.4*	1.9	-2.9
CN1OC[C@@H]2CN(S(=O)(=O)c3cccc4ccccc34)[C@H](c3ccc(-c4ccccc4)cc3)C[C@@H]21	.	.	.	.	.	2.2
O=C1OCCN1C(=O)[C@H]1[C@H](c2ccccc2)C(c2cccc(Cl)c2)=NN1c1ccc(Br)cc1	.	-2.4	.	7.2	.	-0.8
O=C(NCc1ccccc1Cl)C1CCCN(S(=O)(=O)c2cccc3nonc23)C1 (stereo unspecified)	1.3	39.2*	-23.3	1.2	-1.4	4.9
CCC(=O)Nc1cc2c3c(c1)CCN3C(=O)CC2	7.1	-6.4	-1.9	11.3*	0.3	0.2
CCCc1nc2c(=O)n(C)c(=O)[nH]c2n1CCC	-1.6	0.2	-1.6	14.0*	-2.6	-5.9
COc1ccc2c(C)cc(SCC(=O)Nc3cc(C(N)=O)cc(C(N)=O)c3)nc2c1	-17.4	67.6*	-2.2	1.1	2.0	16.8
C=CCc1ccccc1OCC(O)CN1CCN(CCN2C(=O)c3cccc4cccc(c34)C2=O)CC1 (stereo unspecified)	2.3	47.1*	-9.3	-11.3	1.5	-8.6
CC1(C)C=Cc2c(c3c(c4c(=O)c(-c5ccc(O)cc5)coc24)OC(C)(C)CC3)O1	-7.5	-21.9	-0.5	-6.3	0.8	6.7
CC(C)c1cc(C(=O)OCC(=O)NC2CC2)c(O)c(C(C)C)c1	.	.	.	.	.	-0.4
CCOc1cc(C(=O)N=c2sccn2C)cc(Br)c1OC	6.2	-22.7	-4.4	3.8	1.0	2.7
CC(=O)Nc1ccc(-c2csc(N/N=C\c3ccncc3)n2)cc1	-1.5	.	-8.7	15.4*	1.4	2.0
Cn1c(=O)[nH]c(=O)c2c1nc(NC1CCCC1)n2Cc1ccccc1	1.3	-0.2	0.9	0.2	-2.6	-17.3
CC(=O)Nc1ccc(S(=O)(=O)NC2=NCN(c3ccc([N+](=O)[O-])cc3)CN2)cc1	-5.2	23.9*	3.5	0.8	3.9	-4.8
O=C(Nc1ccccc1C(=O)O)c1cccc(NC(=O)c2ccc(Br)o2)c1	2.2	-7.9	-11.8	1.7	-5.3	-5.5
COc1ccc2[nH]c(C(=O)Nc3ccc(C)c(F)c3)cc2c1	-4.8	-4.9	5.0	7.2	3.5	3.2
Cc1ccc(/C=N/NC(=O)c2nnn(-c3nonc3N)c2CSc2ccccc2)s1	15.0	9.9	-4.7	29.8*	0.4	7.3
O=C(NCc1ccc2c(c1)OCO2)c1ccc(CS(=O)Cc2ccc(Cl)cc2)o1 (stereo unspecified)	-18.9	-5.6	1.4	0.8	2.7	2.3
Cc1noc(NS(=O)(=O)c2ccc(NC(=O)C(Cl)(Cl)Cl)cc2)c1C	6.4	-2.7	-10.6	0.2	-1.8	4.8
O=C1NC(=O)C2(CCCC2C(=O)O)N1 (stereo unspecified)	.	-0.3	.	1.6	.	-5.8
COc1ccc(C(=O)OCC(=O)NC2CCCCCC2)cc1OC	.	-4.0	3.7	0.1	.	-2.4
O=C(NCc1ccco1)c1ccc(Cl)c(S(=O)(=O)N2CCCC2)c1	.	-6.1	7.5	2.5	.	0.9
O=S(=O)(Nc1nc2ccccc2nc1N1CCN(c2ccccc2F)CC1)c1ccc(Cl)cc1	-5.3	1.5	-15.6	21.2*	-2.2	4.2
CCC(=O)Nc1cccc(NC(=S)NC(=O)c2ccccc2Cl)c1	0.8	-3.9	-18.9	17.2*	-4.5	1.2
SMILES	EBNA-1 inh	dFosB activator	ZTA counter	GRIN3A LBD mod	TPT1 inh	Rpn11 inh
CC(=O)c1ccc(NC(=S)N(C)C2CCN(C)CC2)cc1	4.9	-1.8	5.3	19.6*	-1.9	-5.1
Cn1c(N/N=C/c2cccs2)cc(=O)n(C)c1=O	-16.6	-13.7	11.5	-1.4	-2.5	-3.3
CC(C)N(CCCNC(=O)c1nn(C)c2c1CS(=O)(=O)c1ccccc1-2)Cc1ccccc1	10.4	-8.5	21.7	-1.1	-1.4	-7.1
CCCN1C(=O)/C(=C/c2c(NCCCOCC)nc3c(C)cccn3c2=O)SC1=S	.	-5.1	.	-0.4	.	77.8*
C/C(=N/Nc1ccccc1[N+](=O)[O-])c1ccc([N+](=O)[O-])cc1	-1.7	0.0	-2.8	1.2	-0.9	1.1
COc1cccc(C(=O)Nc2cccc(C(=O)NCC(C)C)c2)c1	-3.0	-3.3	10.6	12.6*	-2.8	2.8
OCCCc1nc2n(n1)C(c1ccccc1Cl)C=C(c1cccs1)N2 (stereo unspecified)	-3.7	1.6	-10.1	1.3	24.2*	-25.2
Cc1cc(C(=O)Nc2ccc(OCc3ccccc3)cc2)c(C)o1	-1.8	-8.3	1.0	18.7*	1.4	-5.8
CCC(Sc1nnc(C)c(=O)[nH]1)C(=O)Nc1cccc2ccccc12 (stereo unspecified)	1.5	-1.1	2.4	-0.7	0.4	4.9
Cc1ccc2c(c1)N(CCC(=O)NCc1ccccn1)C(=O)CO2	10.2	1.4	1.8	41.8*	1.6	5.7
CCOC(=O)c1nn(-c2ccccc2)cc1O	4.6	-6.6	-1.1	10.3*	-2.7	-5.4
O=C(CNc1cc(S(=O)(=O)N2CCOCC2)ccc1N1CCCC1)Nc1ccc(Cl)cc1F	.	.	.	.	.	2.0
CCCCCc1ccc(-c2cn(CCc3c[nH]c4ccccc34)nn2)cc1	11.4	-4.7	-9.0	18.8*	0.0	-0.6
Cc1cccc2sc(NC(=O)c3ccc(OCC4CCCO4)cc3)nc12 (stereo unspecified)	-2.0	-9.2	-2.6	-3.2	-4.3	0.2
O=C(/C=C/c1ccc(Br)o1)NC(c1ccccc1)c1ccccc1	-3.5	-3.6	-14.7	19.6*	-0.8	7.2
C[C@H](CO)N1C[C@H](C)[C@H](CN(C)S(=O)(=O)c2ccc(C#N)cc2)OCc2cnnn2CCCC1=O	.	.	.	.	.	-3.1
NS(=O)(=O)c1ccc2nc(NC(=O)Nc3ccccc3F)sc2c1	5.2	-14.1	6.1	-6.5	-1.6	18.5
Cc1ccc(C(=O)N2CCOCC2)cc1S(=O)(=O)N1CCCC1	8.2	4.1	4.7	11.1*	-6.2	-4.7
COc1ccc(/C=N/Nc2cc(C)nc3ccccc23)cc1	11.3	53.0*	0.8	-14.3	2.6	-9.8
CCN1/C(=C\C(=S)Nc2ccccc2)Sc2ccccc21	1.9	3.8	-1.2	8.8	-3.1	11.3
O=C(/C=C/Nc1ccccc1F)c1ccc(Br)cc1	-8.1	2.3	0.4	-3.0	4.3	3.5
CC(C)CNC(=O)CSc1nnc(-c2ccc(Cl)cc2)n1N	2.0	-17.1	-4.6	-2.4	3.8	-7.9
O=[N+]([O-])c1ccc(SCCc2ccccn2)cc1	7.1	-2.3	1.5	4.8	-2.6	5.6

Source: PubChem BioAssay
